An excerpt weighted towards active compounds, which were near 15% of everything screened.
ELG1 repair inh – blocks ELG1-dependent DNA repair in HEK293T cells | HEK293T ELG1-luciferase reporter, luminescence, 16 h; DNA damage induced by 5-fluorouridine | Potency, µM (highest dose often 46.1 µM), inactives show at the highest dose activity change, negative = inhibition, usual class: inhibitors | hit rate 2.3% among 330,000 | AID 504467; further: nearly all actives have a fitted effect of over 55% in size
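Step one: seed 2,000 cells per well. Step two: pin-transfer compound or DMSO alongside 5-fluorouridine. Step three: incubate 16 hr, 37 °C, 5% CO2. Step four: add ONE-Glo, wait 30 min, read luminescence.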
12-LOX inh – ALOX12 (human) lipoxygenase inhibition; P18054; purified 12hLO, xylenol orange hydroperoxide absorbance; Potency, µM (highest dose often 108 µM), for the others: at the top dose activity change, negative = inhibition, hits mostly inhibitors; hit rate 1.1% among 580,000; AID 1671190
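Hydroperoxide product was detected by ferrous iron/xylenol orange as the 573 to 405 nm absorbance ratio. Arachidonic acid at 40 uM (final) was turned over for 30 min at room temperature by 150 nM human 12hLO, pH 7.0 Hepes buffer, after 15 min compound preincubation.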
RORg inh – inhibitors of mouse ROR gamma transcriptional activity. P51450. hit rate 5.4% among 310,000. Drosophila S2 Gal4-RORgamma UAS-luciferase reporter, 20 h. Potency, µM (series often up to 53.6 µM), inactives show at the highest dose activity change, negative = inhibition, most hits filed as inhibitors; further: nearly all actives have a fitted effect of over 60% in size
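Using a luciferase readout, inhibitors were identified by reduced reporter activity in Drosophila cells coexpressing a copper-inducible Gal4–ROR gamma fusion and UAS-driven Photinus luciferase, incubated 20 hr after 700 uM copper sulfate.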
TDP1 cell noCPT – qHTS for Inhibitors of human tyrosyl-DNA phosphodiesterase 1 (TDP1): qHTS in cells in absence of CPT | DT40 Tdp1-/- hTDP1 cells, no CPT, ATP luminescence, 48 h | Potency, µM (highest dose often 46.2 µM), for the others: top-dose activity change, negative = growth inhibition, most hits filed as inhibitors | hit rate 15% among 420,000; further: nearly all actives have a fitted effect of over 55% in size
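No-CPT arm: Tdp1-/-;hTDP1 DT40 cells (400/well) plus compounds, incubated ≥48 hr at 37 °C. Readout CellTiter-Glo luminescence.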
Gal4-VP16 FLuc – counter-screen for ROR gamma inhibitors: Gal4-VP16 reporter; Potency, µM (doses to about 53.6 µM), inactives show at the highest dose activity, negative = inhibition, most hits filed as inhibitors; hit rate 3.5% among 310,000; Drosophila S2 Gal4-VP16 UAS-luciferase, luminescence, 20 h; AID 2546;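 further: Gal4-VP16 expression switched on by copper sulfate through the metallothionein promoter; nearly all actives have a fitted effect of over 50% in size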
TDP1 cell CPT – DT40-hTDP1 cell growth loss with CPT | Potency, µM (series often up to 46.2 µM), for the others: top-dose activity change, negative = growth inhibition, actives largely listed as inhibitors | chicken DT40 Tdp1-/-;hTDP1 cells + 20 nM CPT, ATP luminescence, 48 h | hit rate 12% among 420,000 | AID 686979; further: nearly all actives have a fitted effect of over 55% in size
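Chicken DT40 Tdp1-/- cells stably complemented with human TDP1 were seeded at 400 cells/well in medium containing 20 nM camptothecin, exposed to pin-transferred compounds, and grown at 37 °C for at least 48 hr. Viability was read as ATP luminescence.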
ELG1 FLuc counter – luciferase inhibition in cell-free luciferin readout for ELG1 hits | cell-free firefly luciferase luminescence counter-screen, ViewLux | Potency, µM (top dose mostly 46.1 µM), without a hit: at the highest dose activity change, negative = inhibition, actives largely listed as inhibitors | hit rate 3% among 350 | shares compounds with ELG1 repair inh
ELG1 Luc conf – inhibits ELG1-dependent DNA repair in HEK293T cells, confirmed. shares compounds with ELG1 repair inh. HEK293T ELG1-luciferase levels, luminescence; cells co-treated with 5-fluorouridine. Potency, µM (highest dose often 46.1 µM), for the others: at the highest dose activity change, negative = inhibition, hits mostly inhibitors. hit rate 68% among 670. AID 624248; further: nearly all actives have a fitted effect of over 55% in size
ELG1 MMS Luc – confirmation of human ELG1 repair inhibitors, MMS stimulated; shares compounds with ELG1 repair inh; HEK293T luciferase-tagged ELG1 level, MMS stimulated; Potency, µM (highest dose often 46.1 µM), inactives show at the top dose activity change, negative = inhibition, usual class: inhibitors; hit rate 53% among 670; AID 624249; further: nearly all actives have a fitted effect of over 60% in size
ELG1 5-FU – confirmation of ELG1 repair inhibitors: viability with 5FU; shares compounds with ELG1 repair inh; cell viability with 5-FU, ELG1-dependent repair; Potency, µM (doses to about 46.1 µM), inactives show at the highest dose activity change, negative = viability loss, most hits filed as cytotoxic; 670 tested, under 10 active; AID 624250;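 further: ELG1-luc HEK293T cells cotreated with 5-fluorouridine at 10 µM final; viability measured 16 h after compound addition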
ELG1 MMS cell – confirmation of ELG1 repair inhibitors: viability with MMS; shares compounds with ELG1 repair inh; Cell viability with MMS, ELG1-dependent DNA repair; Potency, µM (series often up to 46.1 µM), inactives show at the top dose activity change, negative = viability loss, usual class: cytotoxic; hit rate 33% among 670;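 further: ELG1-luc HEK293T cells co-treated with 10 µM MMS; viability read 16 h after compound addition; nearly all actives have a fitted effect of over 60% in size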
Cell viab unstim – counter-screen for ELG1 repair inhibitors: unstimulated cell viability; shares compounds with ELG1 repair inh; cell viability counter-screen, unstimulated, luminescence; Potency, µM (titrated, usually from 45.9 µM), without a hit: at the top dose activity change, negative = loss of viability, most hits filed as cytotoxic; hit rate 8% among 900; AID 624252;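 further: compound exposure lasted 16 hours before reading; nearly all actives have a fitted effect of over 55% in size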
FLuc biochem – firefly luciferase inhibition counter-screen; shares compounds with ELG1 repair inh; purified firefly luciferase, luminescence counter-screen; Potency, µM (top dose mostly 57.5 µM), for inactives: at the top dose activity, negative = inhibition, actives largely listed as inhibitors; hit rate 10% among 350
* marks the source's active call; other numbers are inactive results; ? = inconclusive; · = not tested or not shown. The call rests on the fitted dose curve; in most records, active means well fitted curve in the direction sought with a large enough effect; inconclusive means small, poorly fitted or top-dose-only effect, or another doubt; inactive means no such curve, though single readings can be large; an effect the other way counts as inactive or inconclusive. On the % scale 0 is the no-effect control and ±100 the full control effect; potency means the concentration at half of the fitted maximal effect.

SMILES | ELG1 repair inh | 12-LOX inh | RORg inh | TDP1 cell noCPT | Gal4-VP16 FLuc | TDP1 cell CPT | ELG1 Luc conf | ELG1 MMS Luc | ELG1 5-FU | ELG1 MMS cell | Cell viab unstim | others
Cc1ccc(C(=O)OCc2ccc(C#N)cc2)cc1C | · | -47.7% | · | · | · | · | · | · | · | · | ·
CCCCCNc1nc2sc3c(c2c(=O)n1-c1cccc(Cl)c1)CCN(C)C3 | ? | 197.0% | 7.6% | 11.6µM* | 7.0% | 11.6µM* | · | · | · | · | ·
COc1ccccc1Nc1nc(N2CCOCC2)nc(N2CCOCC2)n1 | 1.64µM* | -15.5% | 1.2% | ? | -13.5% | ? | 7.92µM* | 1.7% | ? | -2.1% | -7.9% | ELG1 FLuc counter=0.1%;FLuc biochem=3.6%
COCCc1nncn1C1CCN(C(=O)c2ccc(Br)cc2)CC1 | · | 42.8% | · | · | · | · | · | · | · | · | ·
COc1ccc(NC(=O)c2oc3ccccc3c2NC(=O)Cc2coc3ccc(C)cc23)cc1 | · | 2.7% | · | ? | · | -24.5% | · | · | · | · | ·
COCC(=O)NC[C@H]1CCN(Cc2ccccc2)C[C@H]1N(C)C | · | 61.2% | · | · | · | · | · | · | · | · | ·
CCCCN(Cc1ccsc1)C(=O)c1cnc(Nc2ccccc2)nc1 | · | 8.8% | · | · | · | · | · | · | · | · | ·
Cc1c(CC(=O)N2CCN(C(=O)C3COc4ccccc4O3)CC2)c(=O)oc2c(C)c(O)ccc12 (stereo not drawn) | 0.58µM* | 0.3% | -13.0% | ? | -21.4% | ? | 3.97µM* | ? | ? | -2.0% | ? | ELG1 FLuc counter=-14.3%;FLuc biochem=-3.9%
COc1ccc(S(=O)(=O)N(CC(C)C)C2CCS(=O)(=O)C2)cc1C (stereo not drawn) | · | 2.5% | · | · | · | · | · | · | · | · | ·
COc1cccc(C(=O)N2CC(c3nnc(-c4ccc(C)cc4)o3)C3(CCOCC3)C2)c1C (stereo not drawn) | · | 18.4% | · | · | · | · | · | · | · | · | ·
